Reference: publication PMC7862700, “An all-to-all approach to the identification of sequence-specific readers for epigenetic DNA modifications on cytosine”

What was measured:
Experiment in all cases: DAPPL (digital affinity profiling via proximity ligation, sequencing); 10 mM Tris-HCl pH 7.5, 50 mM NaCl, 1 mM DTT, 4% glycerol, room temperature, 30 min; GST-TFs on glutathione beads, 16-mer random dsDNA library, 0.1% formaldehyde crosslink after washing; high values mean tight binding
[1] = molecular target: T1, FLI1 (Homo sapiens, UniProt Q01543 1-452); settings: protein: recombinant; tags: N-terminal GST; dsDNA, one strand shown
T1 sequence: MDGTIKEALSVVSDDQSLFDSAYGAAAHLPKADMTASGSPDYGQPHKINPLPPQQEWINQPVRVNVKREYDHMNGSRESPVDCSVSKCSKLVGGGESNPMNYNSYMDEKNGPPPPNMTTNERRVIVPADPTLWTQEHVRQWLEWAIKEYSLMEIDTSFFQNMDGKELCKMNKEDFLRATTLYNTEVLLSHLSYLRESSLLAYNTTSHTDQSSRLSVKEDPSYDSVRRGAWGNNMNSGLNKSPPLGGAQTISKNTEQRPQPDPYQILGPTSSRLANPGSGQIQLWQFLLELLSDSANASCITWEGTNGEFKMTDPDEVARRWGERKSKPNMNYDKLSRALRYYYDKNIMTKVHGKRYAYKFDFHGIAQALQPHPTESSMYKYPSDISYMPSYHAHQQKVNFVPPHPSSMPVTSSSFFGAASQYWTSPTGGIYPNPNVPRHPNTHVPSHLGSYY
Summary of the method: (§1)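 Binding signal is each hexamer's read frequency for a factor divided by its frequency in the tag-only sample. The factors were GST-fused human transcription factors from yeast, captured on glutathione beads, DNA-barcoded and pooled with that sample. Pools were incubated with 200 nmole of a random double-stranded 16-mer DNA library in Tris/NaCl/DTT/glycerol buffer at room temperature for 30 min, then washed, crosslinked with 0.1% formaldehyde, proximity-ligated with BsaI/T4 ligase (1 h, 37 °C), PCR-amplified and sequenced on an Illumina NextSeq500.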

[2] = molecular target: T2, ELK1 (Homo sapiens, UniProt P19419 1-428); settings: protein: recombinant; tags: N-terminal GST; dsDNA, one strand shown
T2 sequence: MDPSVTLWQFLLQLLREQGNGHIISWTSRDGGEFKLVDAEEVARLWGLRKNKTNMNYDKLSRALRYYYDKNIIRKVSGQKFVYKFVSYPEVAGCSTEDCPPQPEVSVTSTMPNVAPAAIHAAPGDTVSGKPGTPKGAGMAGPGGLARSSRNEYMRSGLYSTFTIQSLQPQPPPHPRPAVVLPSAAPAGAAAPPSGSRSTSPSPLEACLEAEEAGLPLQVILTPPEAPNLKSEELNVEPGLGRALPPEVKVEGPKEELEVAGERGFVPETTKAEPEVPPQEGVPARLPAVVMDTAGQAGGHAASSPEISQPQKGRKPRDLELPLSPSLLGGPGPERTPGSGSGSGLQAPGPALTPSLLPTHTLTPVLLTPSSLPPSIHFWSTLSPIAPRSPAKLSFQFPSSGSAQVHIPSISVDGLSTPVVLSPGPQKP
Summary of the method: as §1

[3] = molecular target: T3, GABPA (Homo sapiens, UniProt Q06546 1-454); settings: protein: recombinant; tags: N-terminal GST; dsDNA, one strand shown
T3 sequence: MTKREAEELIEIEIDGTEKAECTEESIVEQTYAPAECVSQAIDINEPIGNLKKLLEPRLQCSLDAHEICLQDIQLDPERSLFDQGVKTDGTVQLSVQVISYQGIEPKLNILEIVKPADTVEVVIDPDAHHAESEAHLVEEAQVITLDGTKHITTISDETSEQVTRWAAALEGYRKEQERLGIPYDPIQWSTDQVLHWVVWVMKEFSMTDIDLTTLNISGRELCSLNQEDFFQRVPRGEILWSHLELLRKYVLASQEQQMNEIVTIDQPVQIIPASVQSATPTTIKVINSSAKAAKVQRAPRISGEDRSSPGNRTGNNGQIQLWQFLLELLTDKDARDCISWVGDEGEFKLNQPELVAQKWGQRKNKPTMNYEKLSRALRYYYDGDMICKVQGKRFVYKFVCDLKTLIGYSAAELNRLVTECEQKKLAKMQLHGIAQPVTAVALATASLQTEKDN
Summary of the method: as §1

[4] = molecular target: T4, ERG (Homo sapiens, UniProt P11308 1-479); settings: protein: recombinant; tags: N-terminal GST; dsDNA, one strand shown
T4 sequence: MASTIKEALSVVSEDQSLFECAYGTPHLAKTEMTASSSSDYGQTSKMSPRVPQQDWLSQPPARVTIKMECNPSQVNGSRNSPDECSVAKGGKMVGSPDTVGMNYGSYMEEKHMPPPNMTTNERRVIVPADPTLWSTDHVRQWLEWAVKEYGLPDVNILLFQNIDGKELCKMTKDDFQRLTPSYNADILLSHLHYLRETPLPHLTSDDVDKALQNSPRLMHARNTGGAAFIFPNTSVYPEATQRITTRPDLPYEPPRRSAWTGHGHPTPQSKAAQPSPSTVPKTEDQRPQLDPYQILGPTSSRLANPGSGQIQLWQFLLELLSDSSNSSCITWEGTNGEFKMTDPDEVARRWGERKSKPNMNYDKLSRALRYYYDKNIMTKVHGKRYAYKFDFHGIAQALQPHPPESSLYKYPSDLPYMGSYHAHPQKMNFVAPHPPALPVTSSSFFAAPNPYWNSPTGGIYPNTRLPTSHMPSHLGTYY
Summary of the method: as §1

[5] = molecular target: ELF1 (Homo sapiens, UniProt P32519 1-619); settings: protein: recombinant; tags: N-terminal GST; dsDNA, one strand shown
Summary of the method: as §1

[6] = molecular target: T5, EHF (Homo sapiens, UniProt Q9NZC4 1-300); settings: protein: recombinant; tags: N-terminal GST; dsDNA, one strand shown
T5 sequence: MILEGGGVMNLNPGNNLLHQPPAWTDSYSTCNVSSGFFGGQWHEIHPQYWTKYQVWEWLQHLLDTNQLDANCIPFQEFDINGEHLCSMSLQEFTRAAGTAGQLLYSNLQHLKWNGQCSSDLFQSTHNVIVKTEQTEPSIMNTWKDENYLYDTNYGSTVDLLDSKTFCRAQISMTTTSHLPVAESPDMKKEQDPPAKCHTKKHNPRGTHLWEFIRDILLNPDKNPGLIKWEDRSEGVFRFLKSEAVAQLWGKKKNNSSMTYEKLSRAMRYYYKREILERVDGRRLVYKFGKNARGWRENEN
Summary of the method: as §1

[7] = molecular target: SPI1 (Homo sapiens, UniProt P17947 1-270); settings: protein: recombinant; tags: N-terminal GST; dsDNA, one strand shown
Summary of the method: as §1

[8] = molecular target: SPIB (Homo sapiens, UniProt Q01892 1-262); settings: protein: recombinant; tags: N-terminal GST; dsDNA, one strand shown
Summary of the method: as §1

[9] = molecular target: T6, ELK3 (Homo sapiens, UniProt P41970 1-407); settings: protein: recombinant; tags: N-terminal GST; dsDNA, one strand shown
T6 sequence: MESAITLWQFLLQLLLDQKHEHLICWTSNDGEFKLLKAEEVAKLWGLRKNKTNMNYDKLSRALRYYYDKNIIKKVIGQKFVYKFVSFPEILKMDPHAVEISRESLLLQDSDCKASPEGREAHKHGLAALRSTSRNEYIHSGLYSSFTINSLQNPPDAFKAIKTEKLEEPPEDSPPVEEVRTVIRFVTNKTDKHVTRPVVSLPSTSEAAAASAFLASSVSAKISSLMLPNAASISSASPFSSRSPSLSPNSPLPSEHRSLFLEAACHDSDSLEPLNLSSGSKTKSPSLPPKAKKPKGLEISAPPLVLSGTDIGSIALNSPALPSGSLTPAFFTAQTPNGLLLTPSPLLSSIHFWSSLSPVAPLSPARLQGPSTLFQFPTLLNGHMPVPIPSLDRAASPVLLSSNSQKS
Summary of the method: as §1

[10] = molecular target: T7, FEV (Homo sapiens, UniProt Q99581 1-238); settings: protein: recombinant; tags: N-terminal GST; dsDNA, one strand shown
T7 sequence: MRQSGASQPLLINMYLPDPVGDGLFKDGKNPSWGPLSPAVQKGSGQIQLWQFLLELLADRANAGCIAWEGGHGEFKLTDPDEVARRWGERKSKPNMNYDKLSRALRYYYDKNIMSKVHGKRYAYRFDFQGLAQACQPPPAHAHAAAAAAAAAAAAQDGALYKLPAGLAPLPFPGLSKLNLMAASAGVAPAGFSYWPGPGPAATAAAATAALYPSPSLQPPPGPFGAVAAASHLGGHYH
Summary of the method: as §1

[11] = molecular target: ETV5 (Homo sapiens, UniProt P41161 1-510); settings: protein: recombinant; tags: N-terminal GST; dsDNA, one strand shown
Summary of the method: as §1

[12] = molecular target: HSF1 (Homo sapiens, UniProt Q00613 1-529); settings: protein: recombinant; tags: N-terminal GST; chain copies: 3; dsDNA, one strand shown
Summary of the method: as §1

[13] = molecular target: T8, SPIC (Homo sapiens, UniProt Q8N5J4 1-248); settings: protein: recombinant; tags: N-terminal GST; dsDNA, one strand shown
T8 sequence: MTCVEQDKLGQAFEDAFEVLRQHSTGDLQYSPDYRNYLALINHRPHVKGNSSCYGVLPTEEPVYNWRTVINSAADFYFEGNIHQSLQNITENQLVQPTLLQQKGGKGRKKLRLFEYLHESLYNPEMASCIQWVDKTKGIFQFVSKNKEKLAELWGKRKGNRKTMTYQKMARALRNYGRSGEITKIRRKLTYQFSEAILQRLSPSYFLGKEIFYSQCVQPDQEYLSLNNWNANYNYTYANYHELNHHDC
Summary of the method: as §1

[14] = molecular target: ELF4 (Homo sapiens, UniProt Q99607 1-663); settings: protein: recombinant; tags: N-terminal GST; dsDNA, one strand shown
Summary of the method: as §1

[15] = molecular target: T9, ELK4 (Homo sapiens, UniProt P28324-2 1-405); settings: protein: recombinant; tags: N-terminal GST; dsDNA, one strand shown
T9 sequence: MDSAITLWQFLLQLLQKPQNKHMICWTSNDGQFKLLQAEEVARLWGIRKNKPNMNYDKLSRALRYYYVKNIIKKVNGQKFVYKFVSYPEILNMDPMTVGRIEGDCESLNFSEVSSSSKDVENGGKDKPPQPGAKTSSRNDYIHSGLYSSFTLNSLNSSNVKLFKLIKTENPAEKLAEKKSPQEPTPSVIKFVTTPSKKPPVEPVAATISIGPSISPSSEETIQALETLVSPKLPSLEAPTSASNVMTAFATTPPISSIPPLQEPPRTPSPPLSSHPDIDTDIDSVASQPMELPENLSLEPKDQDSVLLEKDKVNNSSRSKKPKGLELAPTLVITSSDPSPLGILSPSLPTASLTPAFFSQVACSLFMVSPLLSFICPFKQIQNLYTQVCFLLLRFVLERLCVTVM
Summary of the method: as §1

[16] = molecular target: T10, ETV2 (Homo sapiens, UniProt O00321 1-342); settings: protein: recombinant; tags: N-terminal GST; dsDNA, one strand shown
T10 sequence: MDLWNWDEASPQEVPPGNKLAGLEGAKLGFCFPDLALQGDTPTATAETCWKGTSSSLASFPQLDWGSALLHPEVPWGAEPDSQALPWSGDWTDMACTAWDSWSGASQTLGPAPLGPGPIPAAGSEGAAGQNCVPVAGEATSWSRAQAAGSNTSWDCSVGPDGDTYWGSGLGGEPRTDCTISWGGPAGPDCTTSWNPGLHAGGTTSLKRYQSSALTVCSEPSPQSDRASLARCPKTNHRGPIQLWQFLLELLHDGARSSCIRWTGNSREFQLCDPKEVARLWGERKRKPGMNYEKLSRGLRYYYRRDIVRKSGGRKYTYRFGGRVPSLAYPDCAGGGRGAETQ
Summary of the method: as §1

[17] = molecular target: T11, ELF3 (Homo sapiens, UniProt P78545 1-371); settings: protein: recombinant; tags: N-terminal GST; dsDNA, one strand shown
T11 sequence: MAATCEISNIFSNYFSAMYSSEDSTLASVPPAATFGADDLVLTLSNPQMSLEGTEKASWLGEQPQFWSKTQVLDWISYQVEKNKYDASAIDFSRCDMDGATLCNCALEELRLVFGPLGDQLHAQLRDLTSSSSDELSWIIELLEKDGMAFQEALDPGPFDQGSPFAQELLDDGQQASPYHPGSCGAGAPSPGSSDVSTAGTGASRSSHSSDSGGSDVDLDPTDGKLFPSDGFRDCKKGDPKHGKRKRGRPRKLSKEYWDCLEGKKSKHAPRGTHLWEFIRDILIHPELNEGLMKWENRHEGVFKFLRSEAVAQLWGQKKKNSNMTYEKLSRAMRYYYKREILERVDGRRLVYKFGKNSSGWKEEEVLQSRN
Summary of the method: as §1

[18] = molecular target: CRX (Homo sapiens, UniProt O43186 1-299); settings: protein: recombinant; tags: N-terminal GST; dsDNA, one strand shown
Summary of the method: as §1

[19] = molecular target: ETV1 (Homo sapiens, UniProt P50549 1-477); settings: protein: recombinant; tags: N-terminal GST; dsDNA, one strand shown
Summary of the method: as §1

Chain of CRX (O43186 whole entry): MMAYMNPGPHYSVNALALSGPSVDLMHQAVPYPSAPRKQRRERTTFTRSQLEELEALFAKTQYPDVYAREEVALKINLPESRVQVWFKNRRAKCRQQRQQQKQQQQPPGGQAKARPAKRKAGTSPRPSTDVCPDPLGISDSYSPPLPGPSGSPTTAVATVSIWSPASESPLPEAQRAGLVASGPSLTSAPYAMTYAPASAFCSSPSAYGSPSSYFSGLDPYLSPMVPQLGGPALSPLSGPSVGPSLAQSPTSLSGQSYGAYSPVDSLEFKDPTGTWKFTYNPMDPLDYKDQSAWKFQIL
Chain of ELF1 (P32519 whole entry): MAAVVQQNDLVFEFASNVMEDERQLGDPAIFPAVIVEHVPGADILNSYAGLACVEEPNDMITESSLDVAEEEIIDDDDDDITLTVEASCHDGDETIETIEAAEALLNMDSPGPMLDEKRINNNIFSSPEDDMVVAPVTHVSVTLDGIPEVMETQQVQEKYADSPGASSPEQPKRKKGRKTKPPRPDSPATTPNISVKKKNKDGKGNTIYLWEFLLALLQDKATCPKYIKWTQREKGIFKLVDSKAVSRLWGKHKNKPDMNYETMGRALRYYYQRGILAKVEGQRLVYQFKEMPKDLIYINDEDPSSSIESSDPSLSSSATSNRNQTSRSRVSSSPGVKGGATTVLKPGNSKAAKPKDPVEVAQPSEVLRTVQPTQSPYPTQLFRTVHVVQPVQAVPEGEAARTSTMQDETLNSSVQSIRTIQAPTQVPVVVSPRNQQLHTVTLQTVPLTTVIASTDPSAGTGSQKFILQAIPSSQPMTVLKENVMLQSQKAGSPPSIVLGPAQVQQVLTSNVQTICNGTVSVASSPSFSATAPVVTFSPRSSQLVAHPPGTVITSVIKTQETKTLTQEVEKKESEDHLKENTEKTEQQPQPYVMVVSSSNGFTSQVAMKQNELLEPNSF
Chain of HSF1 (Q00613 whole entry): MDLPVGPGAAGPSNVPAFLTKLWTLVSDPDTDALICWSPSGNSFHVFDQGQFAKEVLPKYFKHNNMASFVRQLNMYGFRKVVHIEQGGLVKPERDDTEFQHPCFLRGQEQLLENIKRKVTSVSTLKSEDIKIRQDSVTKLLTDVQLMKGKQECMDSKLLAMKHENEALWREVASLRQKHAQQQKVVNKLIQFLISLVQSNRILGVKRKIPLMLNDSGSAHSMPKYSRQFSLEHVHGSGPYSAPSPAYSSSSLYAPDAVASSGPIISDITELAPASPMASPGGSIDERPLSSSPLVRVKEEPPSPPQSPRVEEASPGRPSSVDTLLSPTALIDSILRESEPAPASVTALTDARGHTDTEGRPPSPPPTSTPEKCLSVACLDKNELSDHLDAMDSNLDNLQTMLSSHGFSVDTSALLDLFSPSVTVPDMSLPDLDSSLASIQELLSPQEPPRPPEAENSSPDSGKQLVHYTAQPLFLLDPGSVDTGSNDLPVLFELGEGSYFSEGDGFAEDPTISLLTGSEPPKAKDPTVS
Chain of ELF4 (Q99607 whole entry): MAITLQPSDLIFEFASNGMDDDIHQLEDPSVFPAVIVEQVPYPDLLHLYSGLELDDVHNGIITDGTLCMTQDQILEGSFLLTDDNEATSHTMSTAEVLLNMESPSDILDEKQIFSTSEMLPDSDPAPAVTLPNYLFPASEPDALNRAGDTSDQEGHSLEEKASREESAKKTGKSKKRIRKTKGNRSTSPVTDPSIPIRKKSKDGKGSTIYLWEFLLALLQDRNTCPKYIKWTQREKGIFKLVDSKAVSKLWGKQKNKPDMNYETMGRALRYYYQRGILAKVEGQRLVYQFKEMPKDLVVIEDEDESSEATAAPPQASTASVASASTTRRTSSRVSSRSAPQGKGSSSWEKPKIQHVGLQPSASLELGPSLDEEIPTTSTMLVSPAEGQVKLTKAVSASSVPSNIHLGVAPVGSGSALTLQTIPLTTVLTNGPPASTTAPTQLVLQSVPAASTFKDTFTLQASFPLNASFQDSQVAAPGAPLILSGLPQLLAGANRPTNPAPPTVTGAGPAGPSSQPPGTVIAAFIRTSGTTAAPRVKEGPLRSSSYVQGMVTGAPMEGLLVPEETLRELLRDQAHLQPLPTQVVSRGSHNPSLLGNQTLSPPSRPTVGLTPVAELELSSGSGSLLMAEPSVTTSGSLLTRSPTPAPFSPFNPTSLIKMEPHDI
Chain of ETV1 (P50549 whole entry): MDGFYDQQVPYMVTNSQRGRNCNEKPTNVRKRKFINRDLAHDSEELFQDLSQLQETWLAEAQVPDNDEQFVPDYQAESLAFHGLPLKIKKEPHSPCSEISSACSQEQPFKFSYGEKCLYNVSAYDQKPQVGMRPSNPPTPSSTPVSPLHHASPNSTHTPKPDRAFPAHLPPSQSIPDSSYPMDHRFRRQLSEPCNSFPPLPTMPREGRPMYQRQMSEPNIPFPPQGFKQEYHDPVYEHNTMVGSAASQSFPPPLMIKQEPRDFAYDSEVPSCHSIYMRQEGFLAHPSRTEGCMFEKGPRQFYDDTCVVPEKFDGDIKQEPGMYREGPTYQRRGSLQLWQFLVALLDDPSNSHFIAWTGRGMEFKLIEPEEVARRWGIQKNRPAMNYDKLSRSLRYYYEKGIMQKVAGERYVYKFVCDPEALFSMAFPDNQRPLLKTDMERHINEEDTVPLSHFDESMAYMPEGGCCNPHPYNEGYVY
Chain of SPIB (Q01892 whole entry): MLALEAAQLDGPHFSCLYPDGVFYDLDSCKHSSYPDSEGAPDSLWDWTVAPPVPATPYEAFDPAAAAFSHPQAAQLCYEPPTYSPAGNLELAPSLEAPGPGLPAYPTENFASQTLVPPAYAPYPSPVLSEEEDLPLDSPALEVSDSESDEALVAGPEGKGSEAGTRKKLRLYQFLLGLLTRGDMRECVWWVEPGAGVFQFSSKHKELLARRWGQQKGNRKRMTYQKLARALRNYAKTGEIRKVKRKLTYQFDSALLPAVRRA
Chain of ETV5 (P41161 whole entry): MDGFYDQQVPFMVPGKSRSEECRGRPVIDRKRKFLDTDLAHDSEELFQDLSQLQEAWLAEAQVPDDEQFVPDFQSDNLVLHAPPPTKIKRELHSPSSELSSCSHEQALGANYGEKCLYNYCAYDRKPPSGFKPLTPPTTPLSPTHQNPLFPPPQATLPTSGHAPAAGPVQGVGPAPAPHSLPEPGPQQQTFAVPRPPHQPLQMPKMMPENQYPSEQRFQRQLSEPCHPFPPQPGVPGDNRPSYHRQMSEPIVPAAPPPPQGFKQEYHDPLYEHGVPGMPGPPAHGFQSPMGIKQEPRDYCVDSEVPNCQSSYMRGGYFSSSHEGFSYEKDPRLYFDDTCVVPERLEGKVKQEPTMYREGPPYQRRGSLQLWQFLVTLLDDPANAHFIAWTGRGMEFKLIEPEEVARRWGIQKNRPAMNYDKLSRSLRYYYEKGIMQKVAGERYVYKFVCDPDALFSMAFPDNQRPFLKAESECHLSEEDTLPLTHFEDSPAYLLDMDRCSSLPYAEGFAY

CCGCAC
binding signal [1]: 1.45 fold enrichment (6-mer frequency, TF over GST control) | binding signal [2]: 1.45 fold enrichment (6-mer frequency, TF over GST control) | binding signal [3]: 1.5 fold enrichment (6-mer frequency, TF over GST control) | binding signal [4]: 1.42 fold enrichment (6-mer frequency, TF over GST control) | binding signal [5]: 1.55 fold enrichment (6-mer frequency, TF over GST control) | binding signal [6]: 1.5 fold enrichment (6-mer frequency, TF over GST control) | binding signal [7]: 1.52 fold enrichment (6-mer frequency, TF over GST control) | binding signal [8]: 1.41 fold enrichment (6-mer frequency, TF over GST control) | binding signal [9]: 1.52 fold enrichment (6-mer frequency, TF over GST control) | binding signal [10]: 1.42 fold enrichment (6-mer frequency, TF over GST control) | binding signal [11]: 1.4 fold enrichment (6-mer frequency, TF over GST control) | binding signal [12]: 1.13 fold enrichment (6-mer frequency, TF over GST control) | binding signal [13]: 1.27 fold enrichment (6-mer frequency, TF over GST control) | binding signal [14]: 1.5 fold enrichment (6-mer frequency, TF over GST control) | binding signal [15]: 1.3 fold enrichment (6-mer frequency, TF over GST control) | binding signal [16]: 1.39 fold enrichment (6-mer frequency, TF over GST control) | binding signal [17]: 1.39 fold enrichment (6-mer frequency, TF over GST control) | binding signal [18]: 1.02 fold enrichment (6-mer frequency, TF over GST control) | binding signal [19]: 1.47 fold enrichment (6-mer frequency, TF over GST control)
